Molecules are shown by their SMILES. Whole data set: some 1,500 compounds, median “Inhibition index” near 0.17, cut for the highest 2% near 1.3. Shown is part of a subset that was picked to be rich in the highest values.

This experiment deals with SARS-CoV-2. The experiment can be described thus: Inhibition of cell viability relative to arbidol control (inhibition index > 1 indicates higher activity) measured by fluorescence (OD590nm) in Vero E6 cells infected with SARS-CoV-2 (strain BavPat1) at MOI 0.002 after 72hrs. It counts as functional, Chlorocebus sabaeus, Vero C1008.
As to `CN1[C@@H]2CC[C@H]1C[C@@H](OC1c3ccccc3CCc3ccccc31)C2.O=C(O)CC(O)(CC(=O)O)C(=O)O` [DEPTROPINE CITRATE], the Inhibition index is on record as -0.3511.

For `C[C@]12CC[C@H](O)C[C@@H]1CC[C@@H]1[C@@H]2CC[C@]2(C)C(=O)CC[C@@H]12` [EPIANDROSTERONE], the Inhibition index is 1.075. `CC(C)(C)C(=O)OCOC(=O)[C@@H]1N2C(=O)[C@@H](NC(=O)[C@H](N)c3ccccc3)[C@H]2SC1(C)C` [PIVAMPICILLIN] had an Inhibition index of 0.3125.

Consider `COc1cc(C)c(/C=C/C(C)=C/C=C/C(C)=C/C(=O)O)c(C)c1C` [ACITRETIN], for which the Inhibition index is given as 0.2609. Next, `Nc1ccc(S(=O)(=O)[N-]c2cnc3ccccc3n2)cc1.[Na+]` [SULFAQUINOXALINE SODIUM]: -0.000446; `CC(C)(C)NC[C@H](O)c1ccc(O)c(CO)c1.Cl` [LEVALBUTEROL HYDROCHLORIDE]: 1.311. As for `CC(NCCc1ccc(O)cc1)C(O)c1ccc(O)cc1.Cl` (stereo unspecified) [RITODRINE HYDROCHLORIDE], the Inhibition index is on record as 0.3972. Next, `CC(C)NCC(O)COc1cccc2[nH]c3ccccc3c12` (stereo unspecified) [CARAZOLOL]: 0.7194; `CCSc1ccc2c(c1)N(CCCN1CCN(C)CC1)c1ccccc1S2.O=C(O)/C=C\C(=O)O`: -0.4349; `Nc1nc2[nH]cc(CCc3ccc(C(=O)N[C@@H](CCC(=O)[O-])C(=O)[O-])cc3)c2c(=O)[nH]1.[Na+].[Na+]` [PEMETREXED DISODIUM]: 0.05416. Next, `CO[C@@H]1[C@@H](O[C@@H]2O[C@H](C)[C@@H](O[C@H]3C[C@@](C)(O)[C@@H](OC(=O)CC(C)C)[C@H](C)O3)[C@H](N(C)C)[C@H]2O)[C@@H](CC=O)C[C@@H](C)[C@@H](O)/C=C/C=C/C[C@@H](C)OC(=O)C[C@H]1OC(C)=O` [JOSAMYCIN]: 0.1589; `CCCCCN(CCCCC)C(=O)C(CCC(=O)[O-])NC(=O)c1ccc(Cl)c(Cl)c1.[Na+]` (stereo unspecified) [LORGLUMIDE SODIUM]: 0.5123; `Nc1cccc2c1C(=O)N(C1CCC(=O)NC1=O)C2=O` (stereo unspecified) [POMALIDOMIDE]: -0.01474. Next, `CCCCOc1ccc(C(=O)CCN2CCCCC2)cc1.Cl` [DYCLONINE HYDROCHLORIDE]: 1.119; `CC(C)(CO)[C@@H](O)C(=O)NCCCC(=O)O.CC(C)(CO)[C@@H](O)C(=O)NCCCC(=O)O.[Ca+2]`: 0.08003.

In turn, `CN1CCN(C(c2ccccc2)c2ccccc2)CC1.Cl` [CYCLIZINE HYDROCHLORIDE] came in with an Inhibition index of 0.3956. Next, `CCOC(=O)NNc1nncc2ccccc12.Cl` [TODRALAZINE HYDROCHLORIDE]: -0.005099. The compound `CC1(C)S[C@@H]2[C@H](NC(=O)[C@H](N)c3ccccc3)C(=O)N2[C@H]1C(=O)OC1OC(=O)c2ccccc21.Cl` (stereo partly specified) [TALAMPICILLIN HYDROCHLORIDE] yielded an Inhibition index of 0.5053.

As to `CC#C[C@]1(O)CC[C@H]2[C@@H]3CCC4=CC(=O)CCC4=C3[C@@H](c3ccc(N(C)C)cc3)C[C@@]21C` [MIFEPRISTONE], the Inhibition index was determined as 0.1807. Next, `CC(C)(C)NCC(O)c1ccc(O)c(CO)c1` (stereo unspecified) [ALBUTEROL]: 0.0995; `C/C(=C(/CCO)SSCC1CCCO1)N(C=O)Cc1cnc(C)nc1N.Cl` (stereo unspecified): 1.385; `C[C@]12CC[C@@H]3c4ccc(O)cc4C[C@@H](CCCCCCCCC[S+]([O-])CCCC(F)(F)C(F)(F)F)[C@H]3[C@@H]1CC[C@@H]2O` (stereo partly specified) [FULVESTRANT]: 0.187. Next, `Cc1cccc(C)c1NC(=O)CC12CCCN1CCC2.Cl`: 0.08672. Next, `CC1(C)O[C@@H]2C[C@H]3[C@@H]4C[C@H](F)C5=CC(=O)C=C[C@]5(C)[C@H]4[C@@H](O)C[C@]3(C)[C@]2(C(=O)CO)O1` [FLUNISOLIDE]: 0.0848; `CC(=O)[C@H]1CC[C@H]2[C@@H]3CCC4=CC(=O)CC[C@]4(C)[C@H]3CC[C@]12C` [PROGESTERONE]: 0.4087. `CC(C)NCC(O)c1ccc2ccccc2c1.Cl` (stereo unspecified) gave an Inhibition index of 0.8858. Then `CN1CCN(CCCN2c3ccccc3Sc3ccc(C(F)(F)F)cc32)CC1.Cl.Cl` [TRIFLUOPERAZINE HYDROCHLORIDE], with -0.1697; and `CC(C)(C)NC[C@H](O)COc1cccc2c1CCCC2=O.Cl` [LEVOBUNOLOL HYDROCHLORIDE], with 0.5259; and `CN1CCC(=C2c3ccccc3CCc3cccnc32)CC1.O=C(O)/C=C\C(=O)O.O=C(O)/C=C\C(=O)O` [AZATADINE MALEATE], with 0.8296. Next, `C=C1CC[C@@]2(O)[C@H]3Cc4ccc(O)c5c4[C@@]2(CCN3CC2CC2)[C@H]1O5.Cl` [NALMEFENE HYDROCHLORIDE]: 1.653. For the compound `COCCCOc1ccnc(C[S+]([O-])c2nc3ccccc3[nH]2)c1C.[Na+]` (stereo unspecified), the Inhibition index was 0.5892. Next, `Cc1cc(/C=C/c2ccc3cc(N(C)C)ccc3[n+]2C)c(C)n1-c1ccccc1.Cc1cc(/C=C/c2ccc3cc(N(C)C)ccc3[n+]2C)c(C)n1-c1ccccc1.O=C([O-])c1cc2ccccc2c(Cc2c(O)c(C(=O)[O-])cc3ccccc23)c1O` [PYRVINIUM PAMOATE]: -0.3469; `CC(C)(C(=O)O)c1ccc(C(O)CCCN2CCC(C(O)(c3ccccc3)c3ccccc3)CC2)cc1.Cl` (stereo unspecified) [FEXOFENADINE HYDROCHLORIDE]: 0.6767. Then `COc1cc2nc(N3CCN(C(=O)C4CCCO4)CC3)nc(N)c2cc1OC.Cl` (stereo unspecified), with -0.01131; and `CS(=O)(=O)O.Cc1ccc2c(c1)c1c3n2CCNC3CCC1` (stereo unspecified), with 0.5995. Next, `C#C[C@]1(OC(C)=O)CC[C@H]2[C@@H]3CCC4=CC(=NO)CC[C@@H]4[C@H]3CC[C@@]21CC`: -0.3327. `N=C(N)c1ccc(OCCCCCOc2ccc(C(=N)N)cc2)cc1.O=S(=O)(O)CCO.O=S(=O)(O)CCO` [PENTAMIDINE ISETHIONATE]: the Inhibition index is reported as -0.04121.

The compound `CC[C@H]1OC(=O)[C@H](C)[C@@H](O[C@H]2C[C@@](C)(OC)[C@@H](O)[C@H](C)O2)[C@H](C)[C@@H](O[C@@H]2O[C@H](C)C[C@H](N(C)C)[C@H]2O)[C@](C)(O)C[C@@H](C)CN(C)[C@H](C)[C@@H](O)[C@]1(C)O` [AZITHROMYCIN] registered an Inhibition index of 1.487.

With `C[C@]12CCC(=O)C(O)=C1CC[C@@H]1[C@@H]2CC[C@]2(C)C(=O)CC[C@@H]12` [FORMESTANE], the Inhibition index was 1.365. Next, `CCC(=O)O[C@]1(C(=O)CCl)[C@@H](C)C[C@H]2[C@@H]3CCC4=CC(=O)C=C[C@]4(C)[C@@]3(F)[C@@H](O)C[C@@]21C` [CLOBETASOL PROPIONATE]: 0.2335; `CCC(=O)[C@@]1(C)[C@H](C)C[C@H]2[C@@H]3CCC4=CC(=O)C=C[C@]4(C)[C@H]3[C@@H](O)C[C@@]21C` [RIMEXOLONE]: 0.1893.

Consider `CCN(CC)Cc1cc(Nc2ccnc3cc(Cl)ccc23)ccc1O.Cl.Cl.O.O` [AMODIAQUINE HYDROCHLORIDE], for which the Inhibition index was determined as 0.1282.

Compound `CC(C)(C)NC(=O)[C@H]1CC[C@H]2[C@@H]3CC[C@H]4NC(=O)C=C[C@]4(C)[C@H]3CC[C@]12C` [FINASTERIDE] gave an Inhibition index of 0.2658.

For `CC[C@H](C)C(=O)O[C@H]1C[C@@H](C)C=C2C=C[C@H](C)[C@H](CC[C@@H]3C[C@@H](O)CC(=O)O3)[C@H]21` [LOVASTATIN], the Inhibition index worked out at -0.07572.

Take `C[C@H]1O[C@H](O[C@H]2[C@H](O)[C@@H](O)[C@@H](O[C@H]3[C@H](O)[C@@H](O)C(O)O[C@@H]3CO)O[C@@H]2CO)[C@H](O)[C@@H](O)[C@@H]1N[C@H]1C=C(CO)[C@@H](O)[C@H](O)[C@H]1O` (stereo partly specified) [ACARBOSE]: the Inhibition index came out at 0.004156. Then `Cc1[nH]cnc1CN1CCc2c(c3ccccc3n2C)C1=O.Cl` [ALOSETRON HYDROCHLORIDE], with 0.152; and `CC(C)OC(=O)CCC/C=C\C[C@H]1[C@H](CC[C@@H](O)CCc2ccccc2)[C@@H](O)C[C@H]1O`, with 0.1555. Then `C[C@]12CC[C@@H]3c4ccc(O)cc4CC[C@H]3[C@@H]1CC[C@@H]2O` [ESTRADIOL], with 0.3797; and `C=CC[C@]1(O)CC[C@H]2[C@@H]3CCC4=CC(=O)CCC4=C3C=C[C@@]21C` [ALTRENOGEST], with 0.8504. In the case of `Cl.NC1CCN(c2nc3c(cc2F)c(=O)c(C(=O)O)cn3-c2ccc(F)cc2F)C1` (stereo unspecified), the Inhibition index is listed as 0.1095. Next, `CC(=O)[C@H]1CC[C@H]2[C@@H]3CC[C@H]4C[C@H](O)CC[C@]4(C)[C@H]3C(=O)C[C@]12C` [ALFAXALONE]: 0.7131.

(Values after ChEMBL document CHEMBL4303097 (2020).)
